The source of these data is PMC6792352, “Limited Chemical Structural Diversity Found to Modulate Thyroid Hormone Receptor in the Tox21 Chemical Library” (Environmental Health Perspectives, 2019).

Where a name gives a salt, the structure may show the parent alone. Bounds are passed on as bounds.

One may read the AC50 as the concentration giving half of the maximal activity seen.

The subject of this test is thyroid hormone receptor (endogenous TRα and TRβ). On the set-up: species or system GH3-TRE-Luc (rat pituitary); GH3-TRE-Luc luciferase reporter, antagonist mode against 1 nM T3, loss of signal, qHTS. The note with it: antagonist mode, 1 nM T3, no GH3 cytotoxicity hit, read-out: Average AC50 (uM) GH3-TRE-Antag.
In the case of `CC(C)(C)c1ccccc1OP(=O)(Oc1ccccc1)Oc1ccccc1` [tert-Butylphenyl diphenyl phosphate], the AC50 came out at 88.4 µM. For `Clc1cccc(N2CCNCC2)c1` [1-(3-Chlorophenyl)piperazine] the value was 20 µM; for `Nc1ccccc1C(=O)Oc1ccc2ccccc2c1` [Naphthalen-2-yl 2-aminobenzoate], 82.4 µM. For `COc1ccc2c(c1)[C@]13CCCC[C@@H]1[C@H](C2)N(C)CC3` [Dextromethorphan hydrobromide monohydrate] the value was 21.1 µM; for `COc1cc(CC(C)N)cc2c1OCO2` (stereo not drawn) [1-(7-Methoxy-1,3-benzodioxol-5-yl)propan-2-amine hydrochloride], 48.3 µM; for `O=c1c2ccccc2c(=O)c2c1cc(Cl)c1[nH]c3c([nH]c12)c(Cl)cc1c(=O)c2ccccc2c(=O)c13` [D&C Blue No. 9], 57.8 µM. For `O=C(O)Cc1ccccc1` [Phenylacetic acid] the value was 18.1 µM; for `COP(=S)(OC)Oc1ccc(Sc2ccc(OP(=S)(OC)OC)cc2)cc1` [Temephos], over 50 µM; for `Oc1c(Br)cc(Br)cc1Br` [2,4,6-Tribromophenol], over 50 µM.

`CCOc1ccc2c3c1O[C@H]1[C@@H](O)C=C[C@H]4[C@@H](C2)N(C)CC[C@@]341` [Ethylmorphine]: the AC50 is 44.9 µM. The result for `C=CC(=O)OCCO` [2-Hydroxyethyl acrylate] reads 51.5 µM. For `CCOP(=S)(OCC)Oc1ccc(Cl)cc1Cl` [Dichlofenthion] the value was 71.5 µM; for `Brc1ccc(Oc2cc(Br)c(Br)cc2Br)c(Br)c1` [2,2',4,4',5-Pentabromodiphenyl ether], 39.4 µM; for `C[C@]12C=CC(=O)C=C1CC[C@@H]1[C@@H]2CC[C@@]2(C)[C@H]1CC[C@]2(C)O` [Methandrostenolone], 34.4 µM. The result for `ClC1(Cl)C2(Cl)C3(Cl)C4(Cl)C(Cl)(Cl)C5(Cl)C3(Cl)C1(Cl)C5(Cl)C24Cl` (stereo not drawn) [Mirex] reads over 90 µM; that for `CCC1COC(Cn2cncn2)(c2ccc(Cl)cc2Cl)O1` (stereo not drawn) [Etaconazole], 36.8 µM.

On to `COC1=CC=C2[C@H]3Cc4ccc(OC)c5c4[C@@]2(CCN3C)[C@H]1O5` [Thebaine], for which the AC50 was over 20 µM.

As for `CC[C@@H](O)C(C[C@@H](C)N(C)C)(c1ccccc1)c1ccccc1` [(+)-alpha-Methadol hydrochloride], the AC50 was 55.7 µM. In the case of `COP(=S)(OC)Oc1ccc(S(=O)(=O)N(C)C)cc1` [Famphur], the AC50 was over 50 µM. On to `Nc1ccc(N=Nc2ccc(-c3ccc(N=Nc4c(S(=O)(=O)O)cc5cc(S(=O)(=O)O)c(N=Nc6ccccc6)c(O)c5c4N)cc3)cc2)c(N)c1` [C.I. Direct Black 38], for which the AC50 was 14 µM.

Take `CC(C)NC(C)Cc1ccc(I)cc1` (stereo not drawn) [Iofetamine hydrochloride]: the AC50 amounted to 22.3 µM.

`CC(=O)[C@H]1CC[C@H]2[C@@H]3CC[C@@H]4C[C@H](O)CC[C@]4(C)[C@H]3CC[C@]12C` [Eltanolone]: the AC50 was determined as 13.6 µM. In the case of `CCCCCCCCCCCCBr` [1-Bromododecane], the AC50 stood at 93.3 µM. For `O=C1C(=O)c2cccc3cccc1c23` [Acenaphthenequinone] the value was 76.1 µM; for `COc1ccc2[nH]cc(CCN(C(C)C)C(C)C)c2c1` [5-Methoxy-N,N-diisopropyltryptamine hydrochloride], 70.7 µM; for `CNC(=O)Oc1ccccc1C(=O)Nc1ccccc1` [Anilamate], over 50 µM. The result for `CC(C)=CC1C(C(=O)OCN2C(=O)C3=C(CCCC3)C2=O)C1(C)C` (stereo not drawn) [Tetramethrin] reads over 50 µM; that for `COP(=O)(OC)O/C(=C\Cl)c1cc(Cl)c(Cl)cc1Cl` [Z-Tetrachlorvinphos], 37.7 µM.

Consider `CCOP(=S)(OCC)SCSC(C)(C)C` [Terbufos], for which the AC50 worked out at 85 µM.

In the case of `C[C@H](CN1CCOCC1)C(C(=O)N1CCCC1)(c1ccccc1)c1ccccc1` [Dextromoramide tartrate], the AC50 came out at 56.7 µM. For `CNP(=O)(OC)Oc1ccc(C(C)(C)C)cc1Cl` (stereo not drawn) [Crufomate] the value was 52.9 µM; for `Cn1c(-c2ccccc2)cc(-c2ccccc2)[n+]1C` [Difenzoquat metilsulfate], 68.7 µM; for `CCOP(=O)(OCC)O/C(=C\Cl)c1ccc(Cl)cc1Cl` [Chlorfenvinphos], over 50 µM.
